Laboratory results taken from PubChem BioAssay (Tox21).
Inconclusive results are not listed. Calls of active or inactive are those of the source. Calls follow the shape of the full dose curve.

Assay: p53 small molecule agonists, cell-based qHTS assay with rat liver microsomes: qHTS cell viability counter screen (AID 1963580); also: nearly all actives have a fitted effect of over 45% in size
Settings: p53RE-bla HCT-116 + rat microsomes, ATP viability, 16 h; series mostly up to 66 µM; activity change, negative = cytotoxicity: at the top concentration
From the text: National Center for Advancing Translational Sciences [NCATS]
Division of Preclinical Innovation [DPI]
U.S. Environmental Protection Agency [EPA]
National Institutes of Environmental Health Sciences [NIEHS]
National Toxicology Program [NTP]
U.S. Food and Drug Administration [FDA]
p53, a tumor suppressor protein, is activated following cellular insult, including DNA damage and other cellular stresses. The activation of p53 regulates cell fate by inducing DNA repair, cell cycle arrest, apoptosis, or cellular senescence. The activation of p53, therefore, is a good indicator of DNA damage and other cellular stresses. The CellSensor p53RE-bla HCT-116 cell line contains a stably integrated beta-lactamase reporter gene under control of the p53 response elements. The activation of the reporter gene under culture conditions can be detected by fluorescence intensity. This cell line was used to screen the Tox21 10K compound library in the condition of presence of rat liver microsomes and to identify agonists that activate the p53 signaling pathway after in vitro metabolic activation (Ooka et al., Archive of Toxicology 96:1975-1987, 2022). The cytotoxicity of the Tox21 compound library against the p53 RE-bla HCT-116 cell line was tested in parallel by measuring the intra cellular ATP content in the same wells.
Tox21 Assay Protocol Summary:
The p53RE-bla cells were dispensed at 4,000cells/3ul/well in 1536-well black-clear bottom plates. After the assay plates were incubated at 37 C, 5% CO2 incubator for 5 hours, 23 nL of compounds dissolved in DMSO, positive controls or DMSO only was transferred to the assay plate. Following compound addition, 3 uL of rat liver microsomes (Molecular Toxicology, Boone, NC) at final concentration of 0.5 mg/mL and 1uL of B-Nicotinamide adenine dinucleotide 2'-phosphate (NADPH) at final concentration of 0.5 mg/mL were transferred to the assay plate. The plates were incubated at 37 C for 16 hours. 1 uL of LiveBLAzer detection mixture was added to each well and the plates were incubated at room temperature in the dark for 2 h. Fluorescence intensity at 460 and 530 nm emission and 405 nm excitation were measured by an Envision plate reader. For cell viability readout that measures cytotoxicity, 4 ul/well of CellTiter-Glo reagent was added into the assay plates using a Flying Reagent Dispenser. After 30 min incubation at room temperature, the luminescence intensity in the plates was measured using a ViewLux plate reader.
% is scaled to controls: 0 for no effect and ±100 for the full control effect; potency is read from the fitted curve at half-maximal effect.

Structure (SMILES)	activity change, negative = cytotoxicity	Potency
CC(=O)/C=C/C1C(C)=CCC(C)C1(C)C (stereo not given)	10.2% (inactive)	–
CCOC(=O)c1c(C)n(C)c2ccc(O)cc12	0.192% [at 30.3 µM] (inactive)	–
ClC(c1ccccc1)(c1ccccc1)c1ccccc1	-1.09% (inactive)	–
Cc1ccc(S(=O)(=O)O)c(C)c1	20.9% (inactive)	–
FC(F)(F)c1ccccc1Cl	-4.32% (inactive)	–
COC(=O)c1ccc2cc(C(=O)OC)ccc2c1	-1.51% [at 13.5 µM] (inactive)	–
CN(Cc1cnc2nc(N)nc(N)c2n1)c1ccc(C(=O)N[C@@H](CCC(=O)O)C(=O)O)cc1	–	inactive
ClC/C=C\CCl	-4.85% (inactive)	–
CO[Si](CCCOCC1CO1)(OC)OC (stereo not given)	–	inactive
O=C(CCCN1CCC(O)(c2cccc(C(F)(F)F)c2)CC1)c1ccc(F)cc1	-6.2% [at 30.3 µM] (inactive)	–
OCC(CO)N[C@H]1C[C@](O)(CO)[C@@H](O)[C@H](O)[C@H]1O	6.1% [at 30.3 µM] (inactive)	–
CN(C)c1cccc(O)c1	-0.252% (inactive)	–
CCCCC(O)/C=C(C)/C=C/C=C/C(=O)N1CCCC1=O (stereo not given)	-0.408% [at 30.3 µM] (inactive)	–
Cc1ccc2c(c1)OCC(=O)CO2	-0.475% (inactive)	–
O=C(O)c1cc(C(=O)O)cc([N+](=O)[O-])c1	8.09% (inactive)	–
CC(C)c1cccc(O)c1	-13.3% (inactive)	–
N[C@@H](CSSC[C@H](N)C(=O)O)C(=O)O	-2.37% [at 0.249 µM] (inactive)	–
C[C@]12CCC(=O)C=C1CC[C@@H]1[C@@H]2[C@@H](O)C[C@@]2(C)[C@H]1CC[C@]2(O)C(=O)CO	–	inactive
CC(=O)OCCOCCOCCOC(C)=O	2.32% (inactive)	–
Nc1cc(S(=O)(=O)O)ccc1S(=O)(=O)O	-0.844% (inactive)	–

Structure (SMILES)	activity change, negative = cytotoxicity	Potency
O=C(O)c1cccnc1C(=O)O	-3.8% (inactive)	–
O=C(O)C(S)C(S)C(=O)O (stereo not given)	15.5% [at 30.3 µM] (inactive)	–
COc1cc(C(=O)N2CCCCCCC2)cc(OC)c1OC	0.0541% [at 30.3 µM] (inactive)	–
NS(=O)(=O)c1ccccc1Cl	1.35% (inactive)	–
CCCCCCCCCCCCCCCC	-11.3% (inactive)	–
O=c1cccc[nH]1	0.194% (inactive)	–
CCO[Si](C)(OCC)OCC	0% (inactive)	–
CC(CCO)CCc1ccccc1 (stereo not given)	-1.34% (inactive)	–
CCCCC(CC)CCC(CC(C)C)OS(=O)(=O)O (stereo not given)	14.1% (inactive)	–
O=c1cc(-c2ccccc2)oc2ccccc12	-2.65% (inactive)	–
O=c1oc2c(O)c(O)cc3c(=O)oc4c(O)c(O)cc1c4c23	-3.76% [at 13.5 µM] (inactive)	–
Cn1cnc2c1c(=O)[nH]c(=O)n2C	–	inactive
CC(C)CCCC(C)CCCC(C)CCCCC(C)CCCC(C)CCCC(C)C (stereo not given)	-0.245% [at 30.3 µM] (inactive)	–
CC(CO)Oc1ccccc1 (stereo not given)	0.501% (inactive)	–
CC(=O)c1ccc(O)c(C(N)=O)c1	-5% [at 30.3 µM] (inactive)	–
CCCCC(CC)COC(=O)CC(C(=O)OCC(CC)CCCC)S(=O)(=O)O (stereo not given)	–	35 µM (active)
O=[N+]([O-])c1ccccc1Nc1ccccc1	0.0626% (inactive)	–
CCCCN(CCO)CCO	0.411% (inactive)	–
CN(C)c1ccc(/C=C/c2ccc([N+](=O)[O-])cc2)cc1	-5.21% [at 5.99 µM] (inactive)	–
COCCOCCOCCOCCO	0.912% (inactive)	–
